Source: ChEMBL document CHEMBL1157539, “Thousands of chemical starting points for antimalarial lead identification” (Nature, 2010)

How the values were obtained:
Format in all cases: functional
Plasmodium falciparum [1] = assay: GSK_TCMDC: Inhibition of Plasmodium falciparum 3D7 in whole red blood cells, using parasite LDH activity as an index of growth. Test compounds present at 2uM
Plasmodium falciparum [2] = assay: GSK_TCMDC: Inhibition of Plasmodium falciparum Dd2 in whole red blood cells, using parasite LDH activity as an index of growth. Test compounds present at 2uM
HepG2 = assay: GSK_TCMDC: Percent inhibition of human HepG2 cell line. Test compounds present at 10uM.

| Compound | Inhibition (Plasmodium falciparum [1]) | Inhibition (Plasmodium falciparum [2]) | Inhibition (HepG2) |
| --- | --- | --- | --- |
| CCN(CC)CCN(Cc1ccc(-c2ccc(C(F)(F)F)cc2)cc1)C(=O)Cn1cc(Cc2cnn(C)c2)c(=O)n2nc(-c3ccccc3)cc12.O=C(O)C(O)C(O)C(=O)O | 100% | 74% | 18% |
| N#Cc1ccc(CN2CCCN(Cc3cccc(NC(=O)c4cc5ccccc5s4)c3)CC2)cc1.O=C(O)C(F)(F)F | 97% | 36% | 31% |
| COc1ccccc1NC(=S)N/N=C/c1ccc(O)cc1O | 89% | 80% | 35% |
| Cc1cc(CNCCCCCNCc2ccc(Cl)cc2)ccc1O | 98% | 0% | 12% |
| O=C(Nc1ccc(Cn2ncc(N3CCCNCC3)c(Cl)c2=O)cc1)Nc1ccc(-c2ccccc2)cc1.O=C(O)C(F)(F)F | 93% | 51% | 10% |
| COc1ccc(Cl)cc1-c1nc(C(=O)NCCN2CCCCC2)c(C(C)C)s1.O=C(O)C(F)(F)F | 100% | 37% | 14% |
| O=C(Nc1cccc(CN2CCCN(CC3CC3)CC2)c1)c1ccc(-c2ccccc2)cc1.O=C(O)C(F)(F)F | 96% | 5% | 15% |
| Cc1ccc(C(C#N)c2ccc3c(C(F)(F)F)cc(C(F)(F)F)nc3n2)cc1 (centres undefined) | 96% | 36% | 14% |
| O=C(Nc1ccc(Oc2ccccc2)cc1)N[C@H]1CCN(Cc2ccc(OCCCN3CCCCC3)cc2)C1 | 100% | 6% | 13% |
| CCC[C@@H]([C@@H](CC(C)C)C(=O)N[C@@H](CCC/N=C(/N)NS(C)(=O)=O)C(=O)Nc1nccs1)N(O)C=O | 95% | 41% | 10% |
| CCC1(CC)N=C(N)N=C(N)C1c1ccc(Cl)c(Cl)c1.Cl (centres undefined) | 98% | 20% | 0% |
| Cc1cccc2nc(-c3ccc(-c4cccc(CNCCN5CCNCC5)c4)cc3)[nH]c12.O=C(O)C(F)(F)F | 85% | 2% | 9% |
| CC(C)(C)C(C)(C)Cc1ccc(O)c(CN2CCN(c3ccccc3)CC2)c1 | 99% | 98% | 6% |
| Nc1nc(N)c2c(ccc3c2ccn3Cc2ccc(OCc3ccccc3)cc2)n1 | 98% | 1% | 5% |
| CCC1CN2CCc3c([nH]c4ccccc34)[C@@H]2C[C@@H]1CC1NCCc2cc(OC)c(OC)cc21.Cl (some centres undefined) | 100% | 67% | 33% |
| CC(Sc1nc(-c2ccccc2)c(-c2ccccc2)o1)C(=O)NC1CC1 (centres undefined) | 94% | 91% | 13% |
| Cc1cn(CC(=O)Nc2cccc(-c3cccc(-c4nc5cc(C(F)(F)F)ccc5[nH]4)c3)c2)c(=O)[nH]c1=O | 92% | 51% | 15% |
| Cc1cc(NC(=O)c2cc(S(=O)(=O)N3CCCCC3)ccc2C)no1 | 95% | 29% | 0% |
| Cc1[nH]c(C)c(-c2ccc(OCCCCSc3ccncc3)cc2)c(=O)c1Br | 97% | 97% | 0% |
| CS(=O)(=O)c1ccc(CCNCc2ccc(-c3cccc(-c4nc5ccccc5[nH]4)c3)cc2)cc1.O=C(O)C(F)(F)F | 100% | 99% | 40% |

| Compound | Inhibition (Plasmodium falciparum [1]) | Inhibition (Plasmodium falciparum [2]) | Inhibition (HepG2) |
| --- | --- | --- | --- |
| CCC(NCc1ccc(-c2cncc(C(=O)NCC(C)C)c2)cc1)c1ccccc1.O=C(O)C(F)(F)F (centres undefined) | 86% | 8% | 14% |
| CCCCCCNC(=O)C1Cc2c([nH]c3ccc(Br)cc23)C2(CCN(Cc3ccccc3)CC2)N1 (centres undefined) | 100% | 75% | 100% |
| CCCC(C)NC(=O)[C@H](CC1CCCCC1)NC(=O)c1ccc(O)c(-c2cccc(C(F)(F)F)c2)c1 (some centres undefined) | 100% | 98% | 0% |
| O=C(Cn1c(CCc2cccc(F)c2F)nc(=O)c2ccccc21)N(CCN1CCCC1)Cc1ccc(-c2ccc(C(F)(F)F)cc2)cc1.O=C(O)C(O)C(O)C(=O)O | 100% | 37% | 63% |
| N#Cc1ccc(-c2ccc(C(=O)NCCCCN3CCC(c4ccc5c(c4OCc4ccccn4)CCCC5)CC3)cc2)cc1 | 96% | 39% | 37% |
| O=c1cc(NCCC(CNCc2ccc(Br)o2)NCc2cc(Br)cc(Br)c2)[nH]c2ccccc12 (centres undefined) | 98% | 90% | 2% |
| CN(C)CCNCc1cccc(-c2ccc3c(Nc4ccc(F)cc4Cl)ccnc3c2)c1 | 100% | 98% | 17% |
| FC(F)(F)c1ccc2[nH]c(-c3cccc(-c4ccc(CNCCc5ccncc5)cc4)c3)nc2c1.O=C(O)C(F)(F)F | 99% | 100% | 23% |
| COc1ccc(C(=O)CCC(=O)N(Cc2ccc(-c3ccc(CNCCc4ccc(S(C)(=O)=O)cc4)cn3)cc2)C2CCN(Cc3ccccc3)CC2)cc1F.O=C(O)C(F)(F)F | 99% | 72% | 20% |
| COc1ccc2nc(-c3ccc(C(=O)NCCCN4CCN(c5cc(Cl)ccc5OC)CC4)cc3OC)[nH]c2c1 | 100% | 24% | 0% |
| CS(=O)(=O)CCNCc1ccc(-c2ccc3c(Nc4ccc(Oc5ccccn5)cc4)ccnc3c2)o1 | 100% | 99% | 0% |
| O=C(/C=C/c1ccccc1Cl)NC1CCC(CN2CCC(c3c[nH]c4ccncc34)CC2)CC1 (centres undefined) | 100% | 100% | 19% |
| COc1cccc(C(=O)C2CC2CN(C)CC(O)c2cc(C)c(OC)cc2C)c1.O=C(O)C(F)(F)F (centres undefined) | 88% | 73% | 8% |
| CNC(=O)C(C)N(c1ccc(Cl)cc1)c1nc(C(C)(C)C)cs1 (centres undefined) | 99% | 98% | 0% |
| FC(F)(F)c1ccc2[nH]c(-c3ccc(-c4cccc(CNCc5ccccc5)c4)s3)nc2c1.O=C(O)C(F)(F)F | 100% | 83% | 15% |
| COc1cc(SC)ccc1C(=O)N1CC(C)CC(C)C1 (centres undefined) | 98% | 66% | 5% |
| Cc1ccc(Cc2c[nH]c(NCCSCc3ccc(CN4CCOCC4)o3)nc2=O)cn1 | 95% | 0% | 2% |
| O=C(O)C(F)(F)F.c1cncc(CCNCc2ccc(-c3ccc(CNC4Cc5ccccc5C4)cc3)cc2)c1 | 92% | 29% | 32% |
| COc1ccc(NC(=O)CCNc2cc(C)nc(NCCc3ccc(F)cc3)n2)cc1.O=C(O)C(F)(F)F | 98% | 3% | 27% |
| Cc1cccc2nc(-c3cccc(-c4ccc(NC(=O)COc5ccccc5C(N)=O)cc4)c3)[nH]c12 | 100% | 47% | 18% |

| Compound | Inhibition (Plasmodium falciparum [1]) | Inhibition (Plasmodium falciparum [2]) | Inhibition (HepG2) |
| --- | --- | --- | --- |
| COc1cc2c(c(OC)c1[N+](=O)[O-])C=CC1(O2)N(C)c2ccc([N+](=O)[O-])cc2C1(C)C (centres undefined) | 92% | 89% | 0% |
| Fc1ccc2nc(Nc3nc(-c4ccccn4)cs3)sc2c1 | 100% | 100% | 42% |
| CCOc1ccc2c(=NN=Cc3ccccn3)cc(C)[nH]c2c1 | 98% | 1% | 19% |
| COc1ccc(CN(C)CC(O)COc2ccc(NC(=O)c3cccc4c(=O)c5cccc(OC)c5[nH]c34)cc2)cc1OC (centres undefined) | 93% | 65% | 72% |
| COc1ccc(OCCn2cc(C(=O)c3ccco3)c3ccccc32)cc1 | 98% | 61% | 17% |
| COc1cc(N(Cc2ccc(F)cc2)C(=O)c2ccc(-c3ccccc3)cc2)ccc1OCCN1CCCC1.Cl | 93% | 4% | 11% |
| CCCN(CCC)CCOc1ccc(C(O)(C#CC(O)(c2ccc(OCCN(CCC)CCC)cc2)c2cccc(Cl)c2)c2cccc(Cl)c2)cc1 (centres undefined) | 100% | 98% | 100% |
| c1nc(CCNc2nc(Nc3ccc4c(c3)OCO4)nc(NC3CCCC3)n2)c[nH]1 | 80% | 0% | 0% |
| COc1ccc2[nH]c(C)cc(=NN=Cc3ccccc3Cl)c2c1 | 100% | 100% | 0% |
| COc1ccc(NC(=O)Nc2ccc(-c3ccncc3)c(Cl)c2)cc1N1CCN(C)CC1 | 98% | 62% | 19% |
| COc1ccc2nccc([C@@H](O)CN3CCC(NCc4cc5c(Cl)cc(Cl)cc5[nH]4)CC3)c2c1.O=C(O)C(=O)O | 100% | 86% | 93% |
| O=C(NCCCN1CCCCC1)c1cccc(Nc2nccc(Nc3ccc(Oc4ccccc4)cc3)n2)c1 | 96% | 12% | 47% |
| O=C(Nc1cccc(F)c1)N1CCC(NS(=O)(=O)c2ccc(Br)cc2)CC1 | 93% | 23% | 4% |
| Cc1nc(-c2ccc(-c3ccc(NC(=O)Nc4ccc(I)c(OCCN(C)C)c4)cc3)c(C)c2)no1.Cl | 100% | 92% | 47% |
| O=C(NCc1cccc(CN2CCOCC2)c1)c1cc(Br)cc(N2CCN(c3ccncc3)CC2)c1.O=C(O)C(F)(F)F | 99% | 29% | 25% |
| COc1cc(OC)c(OC)cc1CN1CCC2(CC1)CN(Cc1ccc(Cl)c(Cl)c1)C(=O)O2 | 90% | 94% | 8% |
| Cc1ccccc1Cn1c(CN2CCC(C(=O)NC3CC3)CC2)cc2ccccc21 | 97% | 96% | 7% |
| Clc1cccc(CNC2CCN(CC3CCCCC3)CC2)c1.O=C(O)C(F)(F)F | 97% | 24% | 4% |
